# Luc counter = Counterscreen for Luciferase (Kinase-Glo TM) Inhibition | AID 1379, 2008 | Potency, µM (doses to about 38.3 µM), usual class: inhibitors | Luciferin 4-monooxygenase (Photuris pensylvanica), Q27757 | Kinase-Glo luciferase, ATP luminescence, 8 min | 200,000 compounds, 0.28% hits; further: nearly all actives have a fitted effect of over 60% in size
#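 Inhibition of Kinase-Glo luciferase light generation was assessed at 10 uM ATP in pH 7.2 imidazole buffer, with luminescence measured after eight minutes at ambient temperature.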
# NPC1 prom act = qHTS Assay for NPC1 Promoter Activators; Huh7 NPC1 promoter luciferase reporter, 24 h; Potency, µM (top dose mostly 9.22 µM), actives largely listed as activators; 320,000 compounds, 2.4% hits; further: nearly all actives have a fitted effect of over 60% in size
#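 Quantitative HTS used a cell-based reporter: Huh7 cells stably bearing the NPC1 promoter upstream of luciferase were treated with compounds for 24 h, and promoter activation was read as luminescence.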
# SMN2 splice enh = qHTS Assay for Enhancers of SMN2 Splice Variant Expression. HEK293 SMN2-luciferase splicing reporter, luminescence, 30-36 h. Potency, µM (top dose mostly 46.1 µM), actives largely listed as activators. 210,000 compounds, 2.8% hits. AID 1458, 2008; further: nearly all actives have a fitted effect of over 55% in size
#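 HEK293 cells carry an SMN2 minigene-luciferase reporter in which exon 7 inclusion puts luciferase in frame. Cells were seeded at 2000 cells/well, attached for 10-12 hours, then exposed to compounds for 30-36 hours at 37C before ONE-Glo luminescence.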
# FLuc modulator = qHTS profiling assay for firefly luciferase inhibitor/activator using purifed enzyme and Km concentrations of substrates (counterscreen for miR-21 project); purified FLuc, Km substrates, luminescence inhibition; Potency, µM (top dose mostly 57.5 µM), usual class: inhibitors; 360,000 compounds, 6.9% hits; further: nearly all actives have a fitted effect of over 55% in size
# Target sequence (P08659 whole entry, looked up): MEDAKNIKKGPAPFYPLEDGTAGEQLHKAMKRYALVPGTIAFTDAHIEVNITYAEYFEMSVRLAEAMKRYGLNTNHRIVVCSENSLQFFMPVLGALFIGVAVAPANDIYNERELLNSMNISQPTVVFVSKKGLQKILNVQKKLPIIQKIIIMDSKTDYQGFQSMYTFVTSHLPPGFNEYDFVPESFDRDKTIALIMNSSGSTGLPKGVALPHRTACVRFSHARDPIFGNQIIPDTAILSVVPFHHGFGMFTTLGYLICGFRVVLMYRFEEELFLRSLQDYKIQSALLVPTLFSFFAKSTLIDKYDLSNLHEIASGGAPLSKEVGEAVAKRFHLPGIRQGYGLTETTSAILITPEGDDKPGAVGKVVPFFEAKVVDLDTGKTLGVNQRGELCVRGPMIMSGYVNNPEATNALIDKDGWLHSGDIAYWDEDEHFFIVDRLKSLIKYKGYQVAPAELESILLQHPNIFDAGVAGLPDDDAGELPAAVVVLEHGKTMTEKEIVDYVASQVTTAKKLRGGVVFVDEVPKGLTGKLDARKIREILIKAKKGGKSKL
#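 Purified P. pyralis luciferase, 10 nM final, with Km-level 10 uM D-luciferin and 10 uM ATP in 50 mM Tris acetate pH 7.5, 10 mM Mg acetate, 0.01% Tween-20, 0.05% BSA; 6-point qHTS titration about 60 µM downward; luminescence read.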
# ELG1 genotoxic = qHTS screen for small molecules that induce genotoxicity in human embryonic kidney (HEK293T) cells expressing luciferase-tagged ELG1 | HEK293T ELG1-luciferase reporter, luminescence, 16 h | Potency, µM (highest dose often 46 µM), most hits filed as activators | 330,000 compounds, 1.3% hits | AID 504466, 2011; further: nearly all actives have a fitted effect of over 60% in size
#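 Reporter readout depends on ELG1 protein level, which increases with genetic stress. After 16 hr compound exposure at 37 °C, luciferase activity was quantified using ONE-Glo.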
# Rab9 promoter act = qHTS Assay for Rab9 Promoter Activators. Huh7 Rab9 promoter-luciferase reporter, luminescence, 24 h. Potency, µM (titrated, usually from 9.22 µM), hits mostly activators. 320,000 compounds, 2.8% hits; further: nearly all actives have a fitted effect of over 60% in size
#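 Measured in stably transfected Huh7 cells bearing a Rab9 promoter–luciferase construct: 24 h compound treatment at 37 °C, followed by luminescence detection.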
# Hits are given with their value; - = inactive; ? = inconclusive; . = no result given; [ ] = another dose, or the depositor's remark. Sampled rows, rich in hits. Any-hit rate of the full collection: about 7.4%. The call rests on the fitted dose curve; in most records, active means well fitted curve in the direction sought with a large enough effect; inconclusive means small, poorly fitted or top-dose-only effect, or another doubt; inactive means no such curve, though single readings can be large; an effect the other way counts as inactive or inconclusive.
SMILES,Luc counter,NPC1 prom act,SMN2 splice enh,FLuc modulator,ELG1 genotoxic,Rab9 promoter act
O=C(Nc1ccc(N2CCCCC2)cc1)c1ccc2c(c1)OCCO2,-,?,-,1.7µM,-,1.4µM
COc1ccc(C2=NC(=O)/C(=C\c3cc(OC)c(OC)c(OC)c3)O2)cc1,-,-,-,-,-,-
CCc1ccc(Nc2nnc(SCC(=O)NC(=O)c3cccn3C)s2)cc1,-,-,-,?,?,-
COc1ccc(/C=C/C(=O)c2ccc[nH]2)cc1OC,-,?,?,12µM,21µM,3.2µM
CCOC(=O)CCc1c(C)nc(-n2[nH]c(C)c(CCO)c2=O)[nH]c1=O,-,-,-,-,-,-
O=C(N/N=C/c1ccc2c(c1)OCO2)c1cc(-c2ccco2)nc2ccccc12,.,-,.,0.85µM,-,-
CCN(CC)CCn1c2c(c(SCC(=O)NCc3ccccc3)nc1=O)CCC2,.,-,.,-,-,-
CC1CCCCC1NC(=O)/C=C/c1nc2ccccc2s1 (stereo not given),-,-,-,?,-,-
Cc1c(Cl)cccc1NC(=O)c1cc(-c2cccc(Cl)c2)on1,.,.,-,-,.,.
COc1ccc(S(=O)(=O)N2CCN(C(=O)CCc3c[nH]c4ccccc34)CC2)cc1,.,-,.,-,-,-
COc1ccccc1CC1S/C(=N/N=C/c2ccco2)NC1=O (stereo not given),-,-,-,-,-,-
CCN(Cc1ccccc1)C(=O)CN1C(=O)COc2ccc(S(=O)(=O)N(CC)CC)cc21,.,.,-,-,.,.
CCOC(=O)COc1ccccc1C(=O)c1cnn(-c2ccccc2)c1,.,?,.,11µM,?,?
Cc1ccc2c(c1)sc(-c1ccc(N(C)C)cc1)[n+]2C,.,-,.,12µM,-,-
COc1cc(-c2cc(C(=O)N3CCCCCC3)c3ccccc3n2)cc(OC)c1OC,.,-,.,-,-,-
Cc1nn(Cc2c(Cl)cccc2Cl)c(Cl)c1/C=N/NC(=O)c1cccnc1,-,-,-,9.53µM,-,?
Cc1ccccc1C(=O)NC(=S)Nc1sc2c(c1C#N)CCCC2,-,-,-,19µM,-,-
Cc1ccccc1C(=O)Nc1cccc(C(=O)Nc2ccccc2C(=O)O)c1,.,-,.,27µM,-,-
Nc1ccccc1N=Cc1ccc(-c2cccc(Cl)c2)o1,-,2.82µM,.,3.01µM,-,3.16µM
c1ccc(-c2nnc(-c3ccncc3)o2)cc1,-,?,-,?,-,3.16µM
CC(=O)c1sc(NCc2ccc(C)cc2)nc1C,.,3.16µM,.,15.1µM,23.1µM,2.82µM
CCOC(=O)c1sc(N/N=C/c2ccccc2)nc1C,-,2.82µM,12.6µM,2.69µM,8.2µM,1.58µM
O=C(N/N=C/C(Br)=C/c1ccccc1)c1cnccn1,.,-,.,6µM,?,3.5µM
CNC(=O)CN(c1ccc(Oc2ccccc2)cc1)S(=O)(=O)c1ccc(C)cc1,.,-,.,-,-,-
Oc1ccc(Br)cc1-c1cc(-c2ccccc2F)[nH]n1,-,-,?,-[2.3 µM],-,-
SMILES,Luc counter,NPC1 prom act,SMN2 splice enh,FLuc modulator,ELG1 genotoxic,Rab9 promoter act
CC(=O)c1cnc(Nc2cccc(C)c2)s1,-,?,18µM,?,-,2.5µM
O=C(Nc1ccccc1)c1ccc2nc(-c3ccco3)c(-c3ccco3)nc2c1,-,-,-,-,-,-
O=C1CCCC/C1=C\Nc1ccc(Cl)cn1,-,?,?,17µM,?,?
O=C(Nc1sc2c(c1C(=O)O)CCC2)c1ccc(F)cc1,-,-,-,16.9µM,-,-
COC(=O)c1ccc(NC(=O)CCC(=O)c2ccc(F)cc2)cc1,.,-,.,-,-,-
CCCNC(=O)c1oc2ccc3c(c2c1C)C(O)CC(C)(C)O3 (stereo not given),.,-,.,-,-,-
Cc1occc1C(=O)N/N=C/C(Br)=C/c1ccccc1,-,1.8µM,8.9µM,2.7µM,?,0.89µM
Cc1cccnc1NC(=O)CCc1nnc2ccc(N3CCC4(CC3)OCCO4)nn12,.,-,.,-,-,-
Cc1cccnc1NC(=O)CNC(=O)c1cccs1,.,-,.,-,-,-
COc1cc(/C=C/c2ccc3cccc(OC)c3n2)c(OC(C)=O)c([N+](=O)[O-])c1,-,-,-,-,-,-
COc1ccc(-c2cc(C(=O)N3CCN(c4ncccn4)CC3)c3ccccc3n2)cc1OC,.,-,.,13µM,-,-
COc1ccc(C(=O)NC2CCSc3ccccc32)cc1F (stereo not given),.,-,.,-,-,-
COc1ccc(OC(=O)NCCc2ccccc2)cc1,.,4µM,.,15µM,?,3.5µM
COc1ccc2[nH]c3c(NCCC4=CCCCC4)ncnc3c2c1,-,-,-,11µM,-,-
CC(=O)c1cccc(NC(=O)C2C3C=CC(C4CC34)C2C(=O)O)c1 (stereo not given),-,-,-,-,-,-
CC(C)c1ccc2oc(-c3ccc(N)cc3)nc2c1,.,0.56µM,.,0.19µM,?,0.56µM
Cc1c(C(=O)N2CCN(CCc3ccccn3)CC2)oc2ccc(Cl)cc12,.,-,.,-,-[9.26 µM],-
O=C(Nc1ccsn1)c1ccc(Cl)cc1Cl,.,3.2µM,.,?,?,?
O=C(CSc1nnc(-c2ccccc2)o1)N1CCCCC1,.,2.8µM,.,15µM,?,2.5µM
COc1ccc(C(CC(=O)Nc2nccs2)n2cccc2)cc1 (stereo not given),-,2.8µM,10µM,6µM,-,3.2µM
COc1ccc(NC(=O)c2cc(-c3ccccc3Cl)no2)cc1,-,-,-,9.5µM,-,-
COc1cccc(-c2nnc(-c3ccccc3NC(=O)c3cccc(C(F)(F)F)c3)o2)c1,.,.,-,-,.,.
COc1cc(/C=N/N=C2/NC(=O)C(Cc3ccccc3)S2)ccc1O (stereo not given),-,-,-,2.39µM,-,-
O=C(N/N=C/C(Cl)=C/c1ccccc1)c1ccccc1F,.,?,.,12µM,?,?
O=C(NNC(=O)C1C2CCC(C2)C1C(=O)O)c1ccc(Br)o1 (stereo not given),-,-,-,-,-,-
Cc1cc(/C=N/n2c(COc3ccccc3C)nc3ccccc3c2=O)c(O)c([N+](=O)[O-])c1,-,-,-,24µM,-,-
O=C(/C=C/Nc1ccc(F)cc1Br)c1ccccc1,?,0.5µM,-,0.085µM,0.16µM,0.11µM
O=C(O)C1CCCCN1C(=O)c1cc2c(s1)CCCCC2 (stereo not given),.,-,.,.,-,-
CC1=C(C(=O)OC(C)C)C(c2ccc(C)o2)C(C(=O)OC(C)C)=C(C)N1,.,-,.,-,-,-
CNCc1ccccc1Sc1cc(O)ccc1O,-,-,-,9.5µM,-,-

# Screening data from PubChem.
